From PubChem
HT1080-NT tox: kills 2HG-producing HT-1080-NT fibrosarcoma cells; HT-1080-NT fibrosarcoma viability, CellTiter-Glo ATP luminescence, 48 h; Potency, µM (doses to about 46.1 µM), inactives show at the highest dose activity, negative = less viability, hits mostly cytotoxic; hit rate 1.6% among 360,000;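 also: NT is the 2HG producing partner of a matched IDH1 knockdown line; potency is read from the fitted curve at half-maximal effect; 0% = DMSO-treated cells and -100% = media-only wells without cells; nearly all actives have a fitted effect of over 55% in size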
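Compounds were tested in concentration-response format on HT-1080-NT cells for 48 hours at 37 degrees C. Cell viability came from CellTiter-Glo luminescence; curves were classified by r2, response magnitude and activity.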
DT40 TDP1 CPT: DT40-hTDP1 cell growth loss with CPT; chicken DT40 Tdp1-/-;hTDP1 cells + 20 nM CPT, ATP luminescence, 48 h; Potency, µM (titrated, usually from 46.2 µM), for inactives: at the highest dose activity change, negative = growth inhibition, most hits filed as inhibitors; hit rate 12% among 420,000; AID 686979; also: potency is read from the fitted curve at half-maximal effect; nearly all actives have a fitted effect of over 55% in size
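Chicken DT40 Tdp1-/- cells stably complemented with human TDP1 were seeded at 400 cells/well in medium containing 20 nM camptothecin, exposed to pin-transferred compounds, and grown at 37 °C for at least 48 hr. Viability was read as ATP luminescence.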
IL1B secr inh: inflammasome signaling inhibition, IL-1 beta readout | THP-1 LPS/ATP IL-1B secretion, AlphaLISA, 16 h; active compounds read low | activity change, % at 57.5 µM | hit rate 4.7% among 360,000 | AID 743279; in the data active = activity change below about -50%; inconclusive = mostly about -30% to -49%
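THP-1 cells pretreated 1 hr with compounds (up to 57.5 uM final), then stimulated with LPS (250 ng/mL final) plus ATP (1.25 mM final); secreted IL-1B measured by AlphaLISA after 16 hr, decreased signal indicating inhibition.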
HT1080 IDH1KD tx: kills HT-1080 cells with IDH1 knockdown; HT-1080 IDH1 knockdown viability, ATP luminescence, 48 h; Potency, µM (top dose mostly 46.1 µM), without a hit: at the top dose activity, negative = toxicity, actives largely listed as cytotoxic; AID 686971; hit rate 2% among 360,000;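 also: potency is read from the fitted curve at half-maximal effect; 0% = DMSO wells and -100% = cell-free medium wells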
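Knockdown cells (IDH1KD HT-1080) received compounds 2 h after plating at 750 cells/well and were kept 48 h at 37 °C in 5% FBS RPMI. A CellTiter-Glo luminescence read gave % activity for curve fitting.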
TDP1 cell noCPT: qHTS for Inhibitors of human tyrosyl-DNA phosphodiesterase 1 (TDP1): qHTS in cells in absence of CPT | hit rate 15% among 420,000 | Potency, µM (titrated, usually from 46.2 µM), for inactives: at the highest dose activity change, negative = growth inhibition, hits mostly inhibitors | DT40 Tdp1-/- hTDP1 cells, no CPT, ATP luminescence, 48 h | AID 686978, 2013; also: potency is read from the fitted curve at half-maximal effect; nearly all actives have a fitted effect of over 55% in size
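Stably hTDP1-transfected Tdp1-null chicken DT40 cells were treated with library compounds minus camptothecin and grown for at least 48 hr at 37 °C, after which cellular ATP was quantified by luminescence.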
12-LOX inh: blocks human arachidonate 12S-lipoxygenase; hit rate 1.1% among 580,000; purified 12hLO, xylenol orange hydroperoxide absorbance; Potency, µM (doses to about 108 µM), for inactives: at the top dose activity change, negative = inhibition, hits mostly inhibitors; P18054; AID 1671190; also: potency is read from the fitted curve at half-maximal effect
Target sequence (P18054 whole entry, looked up): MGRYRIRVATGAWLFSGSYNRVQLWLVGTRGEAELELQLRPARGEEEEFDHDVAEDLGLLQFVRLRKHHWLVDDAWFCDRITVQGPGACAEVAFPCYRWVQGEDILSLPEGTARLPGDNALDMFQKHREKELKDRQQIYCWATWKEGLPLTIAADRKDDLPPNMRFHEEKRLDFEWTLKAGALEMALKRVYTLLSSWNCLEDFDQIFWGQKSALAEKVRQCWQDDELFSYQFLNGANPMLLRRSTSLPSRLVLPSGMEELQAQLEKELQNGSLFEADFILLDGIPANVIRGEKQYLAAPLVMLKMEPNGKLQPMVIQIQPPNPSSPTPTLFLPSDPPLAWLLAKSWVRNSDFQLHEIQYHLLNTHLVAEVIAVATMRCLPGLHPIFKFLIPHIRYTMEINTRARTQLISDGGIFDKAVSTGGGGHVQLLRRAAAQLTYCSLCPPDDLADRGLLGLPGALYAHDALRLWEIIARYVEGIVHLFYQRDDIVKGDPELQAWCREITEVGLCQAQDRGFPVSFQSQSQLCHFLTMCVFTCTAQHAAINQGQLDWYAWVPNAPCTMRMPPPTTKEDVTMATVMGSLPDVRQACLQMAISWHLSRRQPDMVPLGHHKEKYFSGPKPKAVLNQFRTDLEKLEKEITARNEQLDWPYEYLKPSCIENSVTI
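Purified human 12hLO (150 nM final) in 25 mM Hepes, 0.01% Triton X-100, pH 7.0 was preincubated 15 min at room temperature with compound. Then 40 uM arachidonic acid was added, 30 min. Hydroperoxide was read by Fe-XO absorbance ratio 573/405 nm.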
Numbers without * were called inactive; ? = inconclusive; · = no result shown; ! = a repeat was not active; [ ] = dose if it differs, or a comment. The full list was thinned out, with hits kept by preference. Unless noted, calls follow the shape of the dose curve; as a rule, active = well fitted curve in the direction sought with a large enough effect; inconclusive = small, poorly fitted or top-dose-only effect, or another doubt; inactive = no such curve, though single readings can be large; an effect the other way counts as inactive or inconclusive. Unless noted, % is scaled to controls: 0 for no effect and ±100 for the full control effect.

SMILES	HT1080-NT tox	DT40 TDP1 CPT	IL1B secr inh	HT1080 IDH1KD tx	TDP1 cell noCPT	12-LOX inh
CNC(=O)C(C)n1nc(-c2cc(C)ccc2C)c2ccccc2c1=O (centres undefined)	·	·	·	·	·	5%
O=C(CSc1nnc2ccccn12)N1CCN(Cc2cccc(Cl)c2)CC1	·	·	·	·	·	48%
CCOC(=O)c1c(NC(=O)CN2CCC(C)CC2)sc2c1CC(C)(C)OC2	·	·	·	·	·	4%
Cc1nc(NC2=NCN(CCCN3CCOCC3)CN2)nc2c(C)cccc12	-5%	?	-61*	-13%	16µM*	·
CCCc1noc(-c2ccc(NCc3ccc(C)cc3)c([N+](=O)[O-])c2)n1	·	?	·	·	-27%	-15%
COc1ccc(C(=O)Nc2ccc3oc(-c4ccccc4C)nc3c2)cc1	·	·	·	·	·	-10%
CN(c1ccc(C(=O)Nc2ccc(Cl)cn2)cc1)S(=O)(=O)c1ccccc1	?	?	-9	-20%	21µM*	3%
COc1ccc(C(=O)N2CCC(c3nn(-c4ccc(Cl)cc4)c(=O)[nH]3)CC2)cc1	·	·	·	·	·	35µM*
COc1cncc(CN2CCC3(CC2)COCCN3C(=O)OCc2ccccc2)c1	·	·	·	·	·	34%[176 µM]
O=C(NCc1cccnc1)C1c2ccccc2C(=O)N(Cc2ccccc2)C12CCCCC2 (centres undefined)	·	·	·	·	·	3%
Cc1cc(F)ccc1C(O)c1ncc(-c2ccc(Oc3ccccc3)cc2)[nH]1 (centres undefined)	?	21µM*	1	?	?	?
COc1cccc(-n2nnnc2SCC(=O)Nc2ccc3c(c2)OCCO3)c1	14µM*	-24%	21	?	-29%	-8%
COc1cc(-c2ccnc(-c3nnc(C)n3C3CCCCC3)c2)ccn1	·	·	·	·	·	6%[176 µM]
O=C(Cc1ccc(F)cc1)N/N=C/c1ccccn1	-10%	-19%	-13	-13%	-17%	7%
O=C1NC(=NC2CCCC2)C2(CCCN(Cc3cccnc3)C2)N1c1cc(F)cc(F)c1 (centres undefined)	·	·	·	·	·	-23%
Nc1ccc(C(=O)N2CCCC2)cc1	8%	0%	24	12%	-5%	0%
CCc1nc2ccc(C(=O)Nc3ccc(OC)c(OC)c3)cn2c1N(C)Cc1nccs1	5%	15µM*	-23	0%	?	-10%
N#Cc1ccc(CNC(=O)CCc2ccsc2)cc1	·	·	·	·	·	-1%
CCOC(=O)C1CCN(CC(=O)Nc2ccc(S(=O)(=O)N3CCC(C)CC3)cc2)CC1	0%	?	18	0%	21µM*	-1%
Cc1ccc2c(c1)/C(=C/c1ccco1)C(=O)N2	-19%	6%	-20	-17%	?	?
COc1ccc(C)cc1COc1ccc(C#N)cc1OC	·	·	·	·	·	-29%
CCN1CCN(Cc2ccc(NC(=O)c3cc(NC(=O)c4cc5cccc(OC)c5o4)cc(OC)c3)cc2C(F)(F)F)CC1	?	5.8µM*	-107*!	?	4.6µM*	-98%
COc1ccc(N2CC(O)(c3ccc(C)cc3)[N+]3=C2CCCC3)cc1 (centres undefined)	28%	-9%	0	29%	-6%	-8%
CCc1c(C)nc(SCC(=O)c2cccs2)c(C#N)c1C	-6%	?	-99*	-25%	?	22%
N#Cc1ccc(CN2CC3(Cc4ccccc4C(=O)N3)C2)cc1	·	·	·	·	·	13%[6.33 µM]
SMILES	HT1080-NT tox	DT40 TDP1 CPT	IL1B secr inh	HT1080 IDH1KD tx	TDP1 cell noCPT	12-LOX inh
COc1ccccc1-c1coc2cc(OC(=O)c3ccccc3C)ccc2c1=O	·	·	·	·	·	7%
CC1=NN(C2=NS(=O)(=O)c3ccccc32)C(C)(O)C1 (centres undefined)	2%	0.41µM*	21	4%	0.37µM*	0%
CCCNC(=O)c1c(CSc2ccc(Cl)cc2)noc1C(=O)NCc1ccccc1	-5%	?	?	0%	?	-24%
Nc1ncnc2c1c(-c1ccc(Oc3ccccc3)cc1)cn2C1CCCC1	23µM*	?	56	21µM*	18µM*	1%
CCCCN(CC)Cc1ccc(CNC(=O)Nc2ccc(OCC)cc2)o1	6%	?	-7	-10%	?	-6%
CCc1ccc(S(=O)(=O)Nc2ccc3c(c2)sc(=O)n3C)cc1	·	21µM*	·	·	15µM*	?
CC(C)(C)c1ccc(-c2nc3c(C#N)c(-c4ccc5c(c4)OCO5)ccn3n2)cc1	-1%	18µM*	41	1%	13µM*	0%
CC(C)NC(=O)NC[C@H]1O[C@@H](CC(=O)Nc2ccccc2)[C@H](O)[C@@H]1O	·	·	·	·	·	17%[176 µM]
CC1CCCCN1C(=O)CSc1c2c(nc3cc(Cl)ccc13)CCCC2 (centres undefined)	·	?	·	·	18µM*	-14%
COc1ccc(C2=NN(C(=O)CCC(=O)O)C(c3ccccc3)C2)cc1 (centres undefined)	8%	-4%	12	-1%	15%	14%
CCOC(=O)c1ccc(NC(=O)CCC2CCCC2)cc1	·	·	·	·	·	17%
Cc1cc(S(=O)(=O)N2CCC3(CC2)OCCN3S(=O)(=O)c2cccs2)ccc1F	-6%	-24%	-10	-12%	-29%	·
COc1ccc(C(=O)Nc2sc3c(c2C(N)=O)CCC(C)C3)c(OC)c1OC (centres undefined)	·	·	·	·	·	-30%
O=C(c1ccc(Cl)c(Cl)c1)N1CCC(=O)N([C@H](COCc2cccc(C(F)(F)F)c2)Cc2ccccc2)CC1	?	?	-12	?	?	?
CCn1c(SCc2nc3ccccc3s2)nc2cc(S(=O)(=O)N3CCOCC3)ccc21	-22%	29µM*	12	-4%	?	27%
CC(=O)N1CCN(c2ccc(NC(=O)C(C)Oc3ccc(Cl)cc3Cl)cc2)CC1 (centres undefined)	1%	?	-16	1%	21µM*	0%
N#CC1(C(=O)NCC2(c3ccccc3)CCCCC2)CCCCC1	·	·	·	·	·	1%
O=C(Nc1ncc(Cc2ccc(SC(F)F)cc2)s1)c1ccccc1	4.6µM*	2.9µM*	-6	6.5µM*	2.3µM*	-1%
O=c1oc2cc(OCc3nn[nH]n3)ccc2cc1-c1ccc(F)cc1	·	·	·	·	·	-9%
Cc1cc(NC(=O)CN(C)CC(=O)Nc2ccc(Cl)cc2)no1	-4%	?	19	-14%	?	?
